PubChem BioAssay AID2710 (National Center for Advancing Translational Sciences (NCATS), 2010)
Calls of active or inactive are those of the source.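 The calls were made as follows: active = compounds whose dose response marks them as Clk4 kinase inhibitors with a measurable half-maximal potency; inactive = the rest.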

These molecules were tested against Dual specificity protein kinase CLK4 (Homo sapiens) (UniProt Q9HAZ1) (assay: Kinase Inhibition Profile Study on Inhibitors of CDC-like Kinase 4). Conditions: Reaction Biology radiometric kinase assay, 10 uM ATP.
Text: NIH Molecular Libraries Probe Production Centers Network [MLPCN] NIH Chemical Genomics Center [NCGC] MLSCN Grant: 1R03MH084827-01 Assay Submitter (PI): Tom Misteli NCGC Assay Overview: Alternative splicing of pre-mRNAs plays a major role in the regulation of eukaryotic gene expression. Alternative splicing is now thought to be one of the primary reasons for the complexity of higher organisms leading to an average of three protein isoforms per gene. Aberrant splicing can lead to a number of diseases and is known to play a role in rare genetic diseases such as progeria syndrome. Hutchinson-Gilford Progeria Syndrome (HGPS) is a pediatric premature aging disease caused by a spontaneous mutation in the lamin A/C (LMNA) gene due to a single point mutation in the lamin A gene effecting 1 in 4 million people. To identify both specific splicing modulators of the lamin A gene as well as general splicing modulators, a cell-based HTS assay was developed using a minigene reporter system (AIDs, 1459 & 1487). […] The Clk family is part of the CMGC group of protein kinases which includes Dyrks and are essential kinases found in all eukaryotes. Clks have been implicated to play a role in the regulation of alternative splicing; while Dyrks, in particular over expression of Dyrk1A, has been linked to diseases as Down syndrome and Alzheimer disease. This AID summarizes the characterization of lead Clk4 inhibitors in a panel of these related kinases: Clk1, 2 & 3, DYRK1/DYRK1A, and DYRK1B. Potency against Clk4 was also confirmed in the panel.
All kinase reactions were performed using 10 uM ATP in the assay. 100% activity was taken from kinase reactions with DMSO alone (the vehicle used for compound stock solutions).

Chain of Dual specificity protein kinase CLK4 (Homo sapiens) (Q9HAZ1 whole entry, looked up, canonical isoform): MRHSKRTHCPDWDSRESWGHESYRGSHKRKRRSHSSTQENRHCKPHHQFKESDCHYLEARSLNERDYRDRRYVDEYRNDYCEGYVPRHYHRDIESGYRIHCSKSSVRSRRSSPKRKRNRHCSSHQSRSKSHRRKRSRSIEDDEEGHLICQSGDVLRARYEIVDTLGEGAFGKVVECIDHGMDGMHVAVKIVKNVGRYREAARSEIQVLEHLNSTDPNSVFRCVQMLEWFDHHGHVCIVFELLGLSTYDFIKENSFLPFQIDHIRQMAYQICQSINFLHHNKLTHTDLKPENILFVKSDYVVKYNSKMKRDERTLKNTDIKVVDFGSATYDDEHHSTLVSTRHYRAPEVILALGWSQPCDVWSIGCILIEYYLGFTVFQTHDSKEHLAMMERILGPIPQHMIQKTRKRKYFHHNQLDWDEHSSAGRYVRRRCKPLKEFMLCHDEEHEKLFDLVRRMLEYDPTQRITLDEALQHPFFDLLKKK

SMILES	Potency
CCOC(=O)c1ccc(-c2ccc3ncnc(NCc4csc(C)n4)c3c2)o1	810 nM (active)
CC(C)(C)CNc1ncnc2ccc(-c3ccc4c(c3)OCO4)cc12	70 nM (active)
c1csc(CNc2ncnc3ccc(-c4ccoc4)cc23)c1	249 nM (active)
Cc1nc(CNc2ncnc3ccc(-c4ccoc4C)cc23)cs1	850 nM (active)
CN(Cc1ncc[nH]1)c1ncnc2ccc(-c3ccc4c(c3)OCO4)cc12	120 nM (active)
Cc1ccc(CNc2ncnc3ccc(-c4ccoc4C)cc23)o1	490 nM (active)
Cc1occc1-c1ccc2ncnc(NCCc3cnc[nH]3)c2c1	740 nM (active)
CCOC(=O)c1ccc(-c2ccc3ncnc(NCc4ccc(C)o4)c3c2)o1	230 nM (active)
c1csc(CNc2ncnc3ccc(-c4ccc5c(c4)OCO5)cc23)c1	39 nM (active)
c1nc(NCC2CCCC2)c2cc(-c3ccc4c(c3)OCO4)ccc2n1	90 nM (active)
CCOC(=O)c1ccc(-c2ccc3ncnc(NCCc4cnc[nH]4)c3c2)o1	250 nM (active)
OCc1ccc(-c2ccc3ncnc(NCCc4cnc[nH]4)c3c2)o1	1290 nM (active)
Cc1nc(CNc2ncnc3ccc(-c4ccoc4)cc23)cs1	340 nM (active)
COc1cccc(-c2ccc3ncnc(NCc4cccs4)c3c2)c1	1050 nM (active)
Cc1nc(CN(C)c2ncnc3ccc(-c4ccc5c(c4)OCO5)cc23)cs1	11 nM (active)
c1coc(-c2ccc3ncnc(NCc4cccs4)c3c2)c1	1090 nM (active)
Cc1nc(CNc2ncnc3ccc(-c4ccc5c(c4)OCO5)cc23)cs1	40 nM (active)
CCOC(=O)c1ccc(-c2ccc3ncnc(NCc4ncc[nH]4)c3c2)o1	790 nM (active)
c1nc(NCCc2cnc[nH]2)c2cc(-c3ccoc3)ccc2n1	840 nM (active)
O=C(O)c1ccc(-c2ccc3ncnc(NCCc4cnc[nH]4)c3c2)o1	940 nM (active)
c1nc(NCC2CCOC2)c2cc(-c3ccc4c(c3)OCO4)ccc2n1 (stereo unspecified)	29 nM (active)
